Measured values reported in PubChem BioAssay AID493044 (Johns Hopkins Ion Channel Center, 2011).
Potency and affinity values are given separately. Active and inactive are the calls of the source.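 How the source made its calls: active means potentiation or inhibition of the KCNQ1 potassium channel at some dose, with a concentration-response curve obtained; inactive means no effect at any dose, or no curve obtained.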

target: Potassium voltage-gated channel subfamily KQT member 1 (Homo sapiens) (UniProt P51787); assay: KCNQ1 channel current modulation by KCNQ2 openers, dose response, selectivity assay for KCNQ2 activator project, automated patch clamp, KCNQ1-CHO cells (AID 493044); conditions: automated patch clamp current (IonWorks); series mostly up to 30 µM
Sequence (P51787 whole entry, looked up): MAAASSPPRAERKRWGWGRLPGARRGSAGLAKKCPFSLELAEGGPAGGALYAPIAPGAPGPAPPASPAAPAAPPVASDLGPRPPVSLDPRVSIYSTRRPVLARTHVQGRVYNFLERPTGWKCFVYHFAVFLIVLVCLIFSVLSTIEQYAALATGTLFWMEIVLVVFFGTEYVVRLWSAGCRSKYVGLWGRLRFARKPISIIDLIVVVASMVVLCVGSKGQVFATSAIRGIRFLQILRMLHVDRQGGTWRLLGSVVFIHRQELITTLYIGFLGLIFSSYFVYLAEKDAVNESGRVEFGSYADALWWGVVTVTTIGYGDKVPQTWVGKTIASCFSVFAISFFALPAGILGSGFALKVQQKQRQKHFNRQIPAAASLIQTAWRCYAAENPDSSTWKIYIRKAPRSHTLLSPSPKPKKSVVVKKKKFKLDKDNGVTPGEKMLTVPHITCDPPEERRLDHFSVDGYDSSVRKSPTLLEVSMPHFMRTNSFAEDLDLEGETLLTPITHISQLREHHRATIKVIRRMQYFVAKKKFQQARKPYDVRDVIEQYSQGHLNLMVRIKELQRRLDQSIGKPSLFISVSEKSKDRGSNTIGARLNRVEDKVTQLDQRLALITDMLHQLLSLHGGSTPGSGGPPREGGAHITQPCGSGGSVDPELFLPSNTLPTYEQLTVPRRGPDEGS

outcome, inactive:
Cc1cc(C)c(NC(=O)CC(C)(C)C)c(Cl)c1
Cc1cc(C)c(NC(=O)C2CC3CCC2C3)c(C)c1 (centres undefined)
CCCCC(=O)Nc1c(C)cc(C)cc1Cl
Cc1cccc(C)c1NC(=O)C1CC2CCC1C2 (centres undefined)
